Reference: the supplement of paper PMC5641865, “A screen for kinase inhibitors identifies antimicrobial imidazopyridine aminofurazans as specific inhibitors of the Listeria monocytogenes PASTA kinase PrkA” (The Journal of Biological Chemistry, 2017)
± gives the standard deviation of the averaged measurements.

tested on: Listeria monocytogenes 10403S; test: growth inhibition relative to ceftriaxone-alone control; higher = stronger potentiation of ceftriaxone growth inhibition; conditions: 10 µM; ceftriaxone 1 ug/ml; 12 h
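Further: End-point A600 read in BHI broth at 37 °C with 2% DMSO, inhibition computed as (1 − OD with compound plus ceftriaxone ÷ OD with ceftriaxone only) × 100.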

SMILES | growth inhibition [%]
CCOc1ccc2c(-c3ccnc(Nc4cccc(C(F)(F)F)c4)n3)cnn2n1 | -8.14 ± 6.9
O=C(Nc1n[nH]c2nc(-c3ccc(O)cc3)c(Br)cc12)C1CC1 | -9.15 ± 4.2
Cc1cc(C(C)Nc2ccccc2)c2nc(N3CCOCC3)cc(=O)n2c1 (stereo not given) | 24.3 ± 9.5
c1ccc(-c2n[nH]cc2-c2ccnc(-c3ccc(OCCN4CCOCC4)cc3)c2)nc1 | -1.77 ± 9.5
CC(C)(C)c1cc(NC(=O)Nc2ccc(-c3cn4c(n3)sc3cc(OCCN5CCOCC5)ccc34)cc2)no1 [Quizartinib (AC220)] | 35.5 ± 10
COc1ccc2c(-c3ccnc(Nc4cccc(OC(F)(F)F)c4)n3)cnn2n1 | -7.53 ± 17
COc1ccc(S(=O)(=O)N(C(C)=O)c2ccccc2/C=C/c2cc[n+]([O-])cc2)cc1 | 13.3 ± 8.8
O=C(O)c1ccc2c(c1)nc(Nc1cccc(Cl)c1)c1ccncc12 [CX-4945 (Silmitasertib)] | 76.2 ± 9.6
Cc1nnc(-c2ccc(C)c(-c3ccc(C(=O)NCc4ccc(Cl)cc4)cc3)c2)o1 | -4.74 ± 3.3
CCN1CCC(CC(=O)Nc2n[nH]c3nnc(-c4cccc(F)c4F)cc23)CC1 | 7 ± 6.8
Cc1cnc(NC(=O)Nc2cc(Br)c(C)cc2OC[C@@H]2CNCCO2)cn1 | 61.8 ± 50
COc1ccc(COc2ccc(Cc3cnc(N)nc3N)cc2OC)cc1 | 63.8 ± 9.7
CS(=O)(=O)Nc1ccc(N/C=C2\C(=O)Nc3ccccc32)cc1 | -14.6 ± 19
CS(=O)(=O)CCNCc1ccc(-c2ccc3ncnc(Nc4ccc(OCc5cccc(C(F)(F)F)c5)cc4)c3c2)o1 | -9.85 ± 16
Cc1cc(Nc2cc(N3CCN(C)CC3)nc(/C=C/c3ccccc3)n2)n[nH]1 | 85.7 ± 18
